PubChem BioAssay (NCI)
Compounds without any hit were thinned out: in the full panel of roughly 79,000, 15% have a hit. No stated cut-off is given here; in the data, active means growth inhibition above about 70%; inactive means the rest.

Key:
[1] = NCI Yeast Anticancer Drug Screen. Data for the wt1 strain (AID 149);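 further: 0% = growth of vehicle-treated wt1 cultures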; settings: S. cerevisiae wt1 strain (SPY 50644) growth inhibition, hits give high values
Summary of the method: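 Vehicle-normalised growth inhibition; strain wt1; compound exposure.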

[2] = NCI Yeast Anticancer Drug Screen. Data for the rad50EPP+ strain (AID 151);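 further: 0% = growth of vehicle-treated control cultures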; settings: S. cerevisiae rad50 mutant strain, hits give high values
Summary of the method: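 Vehicle-normalised growth inhibition; rad50EPP+ yeast strain, altered in DNA damage repair, compound-treated.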

[3] = NCI Yeast Anticancer Drug Screen. Data for the mgt1 strain (AID 153); settings: S. cerevisiae mgt1 mutant growth inhibition, hits give high values
Summary of the method: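 Vehicle-normalized growth inhibition is determined in mgt1 yeast, a strain selected for a defined alteration in DNA repair or cell cycle control.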

[4] = NCI Yeast Anticancer Drug Screen. Data for the rad50 strain (AID 155);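 further: 0% = growth of vehicle-only cultures of the same strain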; settings: S. cerevisiae rad50 strain growth inhibition, hits give high values
Summary of the method: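 A DNA repair-deficient yeast mutant serves as the test organism; compound-induced growth inhibition is calculated against vehicle-treated cells.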

[5] = NCI Yeast Anticancer Drug Screen. Data for the mec2-1 strain (AID 157); settings: S. cerevisiae mec2-1 strain, hits give high values
Summary of the method: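 Mutant yeast (mec2-1) grown with compound; growth inhibition relative to vehicle control reported.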

[6] = NCI Yeast Anticancer Drug Screen. Data for the rad14 strain (AID 159);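 further: 0% = growth of vehicle-treated control cultures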; settings: S. cerevisiae rad14 strain growth inhibition, hits give high values
Summary of the method: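 Vehicle-treated cultures served as the baseline for growth inhibition of a DNA repair-mutant yeast strain exposed to each compound.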

[7] = NCI Yeast Anticancer Drug Screen. Data for the sgs1 mgt1 strain (AID 161);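 further: 0% = growth of cultures given vehicle only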; settings: S. cerevisiae sgs1 mgt1 strain, at 50.0 µM, hits give high values
Summary of the method: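 This yeast growth screen uses a strain with defined DNA-repair lesions; compound-treated growth is compared with vehicle-treated growth.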

[8] = NCI Yeast Anticancer Drug Screen. Data for the CLN2oe strain (AID 163);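 further: 0% = growth of vehicle-only control cultures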; settings: S. cerevisiae CLN2oe strain, hits give high values
Summary of the method: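 Compounds are applied to yeast harbouring a defined cell-cycle control change; reduced growth compared with vehicle-treated controls gives the value.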

[9] = NCI Yeast Anticancer Drug Screen. Data for the cln2 rad14 strain (AID 165);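 further: 0% = growth equal to vehicle treated cultures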; settings: S. cerevisiae cln2 rad14 strain, at 50.0 µM, hits give high values
Summary of the method: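 Readout is yeast growth inhibition versus vehicle-treated controls, using a strain with cln2 and rad14 alterations exposed to compound.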

[10] = NCI Yeast Anticancer Drug Screen. Data for the bub3 strain (AID 167); settings: S. cerevisiae bub3 mutant strain, hits give high values
Summary of the method: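 Inhibition values come from growth of compound-treated mutant yeast normalised to vehicle-treated controls.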

[11] = NCI Yeast Anticancer Drug Screen. Data for the wt2 strain (AID 169);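 further: 0% = growth of vehicle-treated yeast cultures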; settings: S. cerevisiae wt2 strain growth inhibition, hits give high values
Summary of the method: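 Against vehicle-treated controls, the growth of yeast exposed to each compound was compared, and the inhibition was recorded.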

[12] = NCI Yeast Anticancer Drug Screen. Data for the mlh1 strain (AID 171);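 further: 0% = growth of vehicle-treated control cultures of the same strain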; settings: S. cerevisiae mlh1 strain growth inhibition, hits give high values
Summary of the method: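 Measured: yeast growth. Reference: vehicle-treated controls. Organism: strain with a defined alteration affecting DNA damage repair or cell cycle control, treated with compound.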

[13] = NCI Yeast Anticancer Drug Screen. Data for the sgs1 strain (AID 173);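 further: 0% = growth of vehicle-only control cultures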; settings: S. cerevisiae sgs1 mutant, hits give high values
Summary of the method: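 Each compound was added to cultures of the altered yeast strain. Growth was recorded, and inhibition was derived by comparison with vehicle controls.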

[14] = NCI Yeast Anticancer Drug Screen. Data for the mlh1 rad18 strain (AID 175); settings: S. cerevisiae mlh1 rad18 strain growth inhibition; at 50.0 µM; hits give high values
Summary of the method: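 Genetically defined yeast (DNA repair-deficient) exposed to compounds; growth inhibition determined relative to vehicle.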

[15] = NCI Yeast Anticancer Drug Screen. Data for the rad18 strain (AID 177); settings: S. cerevisiae rad18 mutant growth inhibition, hits give high values
Summary of the method: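 Vehicle-treated cultures served as the baseline for scoring compound-induced growth inhibition in DNA-repair-mutant yeast.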

Measured: growth inhibition

CC[C@]1(O)C[C@H]2CN(CCc3c([nH]c4ccccc34)[C@@](C(=O)OC)(c3cc4c(cc3OC)N(C)[C@H]3[C@@](O)(C(=O)OC)[C@H](OC(C)=O)[C@]5(CC)C=CCN6CC[C@]43[C@@H]65)C2)C1
inactive: [1]; at 1.2 µM 1% | [1]; at 3.7 µM -1% | [1]; at 11.0 µM -2% | [1]; at 33.0 µM -1% | [1]; at 100.0 µM -19% | [2]; at 1.2 µM -2% | [2]; at 3.7 µM -3% | [2]; at 11.0 µM -2% | [2]; at 33.0 µM -1% | [2]; at 100.0 µM -6% | [3]; at 1.2 µM -2% | [3]; at 3.7 µM -3% | [3]; at 11.0 µM -1% | [3]; at 33.0 µM -2% | [3]; at 100.0 µM -6% | [4]; at 1.2 µM -2% | [4]; at 3.7 µM -3% | [4]; at 11.0 µM 2% | [4]; at 33.0 µM -4% | [4]; at 50.0 µM -4.25% | [4]; at 100.0 µM -5% | [5]; at 1.2 µM -2% | [5]; at 3.7 µM 0% | [5]; at 11.0 µM -2% | [5]; at 33.0 µM 1% | [5]; at 50.0 µM -3.3% | [5]; at 100.0 µM -7% | [6]; at 1.2 µM -2% | [6]; at 3.7 µM -4% | [6]; at 11.0 µM 0% | [6]; at 33.0 µM -2% | [6]; at 100.0 µM -3% | [7] 1.35% | [8]; at 1.2 µM -2% | [8]; at 3.7 µM 3% | [8]; at 11.0 µM 1% | [8]; at 33.0 µM -11% | [8]; at 100.0 µM -6% | [9] 24.4% | [10]; at 1.2 µM 1% | [10]; at 3.7 µM 1% | [10]; at 11.0 µM -1% | [10]; at 33.0 µM -7% | [10]; at 50.0 µM 14.3% | [10]; at 100.0 µM -7% | [11]; at 1.2 µM -1% | [11]; at 3.7 µM 0% | [11]; at 11.0 µM -3% | [11]; at 33.0 µM -3% | [11]; at 100.0 µM -4% | [12]; at 1.2 µM 0% | [12]; at 3.7 µM -1% | [12]; at 11.0 µM -1% | [12]; at 33.0 µM -1% | [12]; at 100.0 µM -4% | [13]; at 1.2 µM 0% | [13]; at 3.7 µM -2% | [13]; at 11.0 µM 1% | [13]; at 33.0 µM 1% | [13]; at 100.0 µM -3% | [14] 30.6% | [15]; at 1.2 µM -2% | [15]; at 3.7 µM -3% | [15]; at 11.0 µM -5% | [15]; at 33.0 µM -6% | [15]; at 100.0 µM -7%
